This note sets out measurements from PubChem BioAssay (NCI).

Each structure is given as a SMILES string. The panel holds about 83,000 compounds, 20% with a hit somewhere; the sample as a whole holds those more often.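 Negative percent growth values reflect cell death: -40 means 40% of the cells present at the start died, and -100 means all died.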 Values without a mark were called inactive. Active and inactive are the calls of the source.

In this assay the test system is MOLT-4 leukemia. In words: NCI-60 one-dose screen, 48 h (100 = growth as untreated, 0 = no growth, -100 = all killed). The settings on record: 10 µM unless noted. The method, then: Growth inhibition of the MOLT-4 human tumor cell line is measured as a screen for anti-cancer activity. Cells are grown in 96 well plates and exposed to the test compound for 48 hours. Compounds are tested at a single concentration, which is 10^-5 M for most compounds. The reported endpoint is percent growth (GI% or GIPRCNT), where numbers from 0 - 100% represent growth inhibition, and numbers from -100% - 0 represent cell death. For example, a value of 40 represents 60% growth inhibition. A value of 0 means no net growth occurred over the course of the experiment. A value of -40 indicates 40% of cells at the beginning of the experiment died by the end of the experiment. A value of -100 means all cells are dead at the end of the experiment.
NCI-60 Human Tumor Cell Lines Screen was performed using the standard one-dose NCI protocol, which is described in more detail at https://dtp.cancer.gov/discovery_development/nci-60/default.htm.
Compounds with GIPRCNT values below 10 were considered active. Activity score was based on GIPRCNT using the following formula: […]
Score is 0 for GIPRCNT values of 100 or above, 50 for GIPRCNT values of 0, and 100 for GIPRCNT values of -100.
Take `CN(C)CCCNc1c2ccccc2nc2ccccc12`: the growth is 83.3%.

Consider `CN1CCN(c2ccc(Nc3c4ccccc4nc4ccccc34)cc2)CC1`, for which the growth is 97.5%.

`COc1cc2nc(N3CCCC3)nc(Nc3ccccc3)c2cc1OC`: the growth is -24.7% (active).

On to `C=C1C(=O)O[C@H]2[C@H]1CC/C(COC(=O)NCc1ccc(OC)c(OC)c1)=C\CC[C@@]1(C)O[C@@H]21`, for which the growth was 39.4%.

Consider `O=C1Nc2ccc(Br)cc2C12Oc1ccccc1C1CC(c3ccc(F)cc3)=NN12` (stereo not given), for which the growth is 74.8%.

As to `C[n+]1ccccc1/C=C/c1ccc2cccc(O)c2n1`, the growth is 95.2%.

With `O=c1c2c3c(sc2nc(N/N=C/c2cn(-c4ccccc4)nc2-c2ccc(Cl)cc2)n1Cc1ccccc1)CCCC3`, the growth was 22%.

As to `C#CCOc1ccc2ncnc(NCc3cccc(NC(=O)CCl)c3)c2c1`, the growth was 3.48% [8.25 µM] (active).

Consider `COc1cccc(NC(=O)c2sc3nc(C)c(C(C)=O)cc3c2N)c1`, for which the growth is 44.9%.

`CC(C)C1=C[C@@]23CC[C@@H]4[C@](C)(CCC[C@@]4(C)C(=O)N4CCCNCC4)[C@H]2C[C@@H]1[C@H]1C(=O)CCC(=O)[C@H]13`: the growth is 96.5%.

As to `C=C1c2nc3ccccc3n2C=C(c2ccc(Cl)cc2)N1Cc1ccc(OC)cc1`, the growth was 64.8%.

On to `O=C(Nc1cccc2[nH]c(C(F)(F)F)nc12)c1ccc(-n2cnnn2)cc1`, for which the growth was 32.4%.

On to `CC(O)CN(CC(C)O)c1ccc2c(c1)Cc1cc([N+](=O)[O-])ccc1-2` (stereo not given), for which the growth is 69.8%.

As for `CCCCN(CCCC)CCCn1c(-c2ccccc2)ccc1-c1ccccc1`, the growth was 55%.

As for `N#Cc1c(-c2ccc(Cl)cc2)nc(NN=Cc2ccco2)nc1N1CCOCC1`, the growth was 83%.

Turning to `C=C(C)C(=O)Nc1ccc(NC(C)C)cc1`, the growth is 128%.

`NC(=O)c1cc(Cl)ccc1NC(=O)/C=C/c1ccccc1`: the growth is 28.4%.

For the molecule `COc1ccc(-c2n[nH]nc2-c2csc3ccccc23)cc1OC`, the growth was 11%.

With `COc1ccc(C2C(C#N)=C(N)Oc3n[nH]c(-c4cccs4)c32)cc1I` (stereo not given), the growth is 74.9%.

On to `CSc1nc2c(c(=O)[nH]1)C1(C(=O)Nc3ccccc31)c1c(nc(SC)[nH]c1=O)N2`, for which the growth is 108%.

With `CCN(CC)c1ccc(-c2cc(-c3cc(OC)c(OC)c(OC)c3)nc(N3CCOCC3)c2C#N)cc1`, the growth is 18.8%.

In the case of `O=C(COc1ccc(/C=C2\COc3ccccc3C2=O)cc1)Nc1nccs1`, the growth was 22.5%.

Regarding `COc1cc(C(=O)/C=C/c2cccnc2Nc2ccc(Cl)cc2)cc(OC)c1OC`, the growth was -6.63% (active).

For the molecule `CN(C)C(=S)N=Nc1c(O)[nH]c2ccccc12`, the growth was -12.4% (active).

As to `O=C(Nc1ccccc1Cl)c1ccc(NC2=C(Cl)C(=O)N(C3CCCCC3)C2=O)cc1`, the growth is 40.8% [30 µM].

Regarding `O=C1CC[C@H](c2ccc(O)c3c2C(=O)[C@@H]2O[C@@H]2C3=O)c2cccc(O)c21`, the growth is 45.1%.

Turning to `C#CCOc1ccc2ncnc(Nc3cccc(CNC(=O)CCl)c3)c2c1`, the growth was 15.1% [8.25 µM].

For the molecule `CC(C)(O)c1cn(CCCCN2C(=O)C(=O)c3ccccc32)nn1`, the growth was 94.6%.

For `O=C1CSC(=S)N1CCc1ccc(O)cc1`, the growth is 93.4%.

Regarding `COc1cc2c(cc1-c1c(C)noc1C)ncc1nc(C3CCCC3)n([C@H](C)COC(F)F)c12`, the growth was 42.3%.

Regarding `O=C1c2ccccc2C(=O)c2c1ccc1[nH]c(-c3cccs3)nc21`, the growth was 70.1%.

Consider `COc1ccc2nc(NC(=O)CSc3nnc4n3S(=O)(=O)c3ccccc3N4c3ccccc3)sc2c1`, for which the growth was 6.47% (active).

For `CC(=O)c1cc(C(=O)c2ccc3c(c2)Sc2ccccc2N3)n2ccccc12`, the growth is 13.9%.

Turning to `Brc1ccc(-c2csc(Nc3ccccn3)n2)cc1`, the growth is 82.6%.

Regarding `CCCCCCN(CCCCCC)CCC(O)c1ccc2ccccc2c1` (stereo not given), the growth is 45.7%.

For the molecule `Oc1ccc(N=Cc2ccccc2O)cc1`, the growth is 89.6%.

As to `O=C1/C(=C/c2ccc(Cl)cc2)SC(=S)N1CCc1ccc(O)cc1`, the growth is 54.3%.

In the case of `COc1ccc(CN2c3ccccc3Sc3ccccc32)c(C(F)(F)F)c1`, the growth was 24%.

On to `Cc1cc(Nc2ccc(C)c(Cl)c2)n2nc(C(F)(F)F)nc2n1`, for which the growth is 74.1%.

Take `COc1ccc(S(=O)(=O)N2CCN(C)CC2)cc1NC(=O)c1[nH]c(C)c2c1CCCCC2=O`: the growth is 81.4%.
